CIT2 TOR yeast – alters CIT2-GFP fluorescence in TOR pathway yeast screen; AID 2029; GFP response vs DMSO, % at 10 µM; S. cerevisiae CIT2-GFP strain, flow cytometry, 3 h; 100 means same as DMSO wells; 320,000 tested, 0.065% active;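 active = GFP response relative to DMSO above a set limit, near the screen mean plus 3 SD, cut at about 150% in these data; inconclusive = Fewer than 70 cells measured for a yeast strain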;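 note: ratio of well median GFP fluorescence to mean of DMSO wells on the plate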
MEP2-GFP yeast – alters MEP2-GFP fluorescence in TOR pathway yeast screen. S. cerevisiae MEP2-GFP strain, flow cytometry GFP, 3 h; 100% = DMSO control level. GFP response vs DMSO, % at 10 µM. 330,000 tested, 0.51% active;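 active = GFP response versus DMSO above a set limit, roughly screen mean plus 3 SD, cut at about 180% in these data; inconclusive = fewer than 70 cells counted for a yeast strain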;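 note: median GFP fluorescence of the barcode-gated MEP2-GFP cells per well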
AGP1-GFP MLPCN – modulators of TOR pathway AGP1-GFP in S. cerevisiae | GFP response vs DMSO, % at 10 µM | AID 2066 | 320,000 tested, 0.02% active | S. cerevisiae AGP1-GFP multiplex flow cytometry, 3 h; GFP as percent of DMSO wells;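 active = GFP response relative to DMSO above a set limit, near screen average plus 3 SD, cut at about 150% in these data; inconclusive = fewer than 70 cells counted for the yeast strain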;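 note: median GFP channel fluorescence of the gated AGP1 strain per well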
LAP4-GFP MLPCN – yeast TOR pathway LAP4-GFP modulation. S. cerevisiae LAP4-GFP multiplex, flow cytometry GFP, 3 h; median GFP as percent of DMSO wells. GFP response vs DMSO, % at 10 µM. 320,000 tested, 0.34% active. AID 2023;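 active = GFP response vs DMSO above a set limit, about the screen mean plus 3 SD, cut at about 150% in these data; inconclusive = under 70 cell events counted for the yeast strain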
RPL19A TOR yeast – modulators of TOR pathway RPL19A-GFP in S. cerevisiae; percent response vs DMSO, % at 10 µM; S. cerevisiae RPL19A-GFP strain, flow cytometry, 3 h; active compounds read low; 330,000 tested, 0.3% active;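 active = percent response vs DMSO below 50%; inconclusive = fewer than 70 events counted for the yeast strain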;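 note: median channel GFP fluorescence of the barcoded RPL19A-GFP strain; ratio of sample median GFP to plate DMSO average so 100% = DMSO; lower means less RPL19A-GFP as with rapamycin TOR inhibition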
Active calls of the source: *; ? = inconclusive; . = no result shown; [ ] = dose if it differs, or a comment. Hits are enriched below; roughly 0.92% of the tested compounds scored in any of these assays.

SMILES	CIT2 TOR yeast	MEP2-GFP yeast	AGP1-GFP MLPCN	LAP4-GFP MLPCN	RPL19A TOR yeast
Cc1ccc(S(=O)(=O)/N=C(/Nc2ccc(F)cc2F)c2ccc(F)cc2)cc1	100	110	90	94	99
COc1cc(NC(=O)C2CCCCC2)c(OC)cc1NC(=O)CN1CCCCC1	?	249*[may fluoresce violet]	?	84	58
Cn1c(N)c(Sc2ccc([N+](=O)[O-])cc2)c(=O)n(C)c1=O	98	94	102	98	99
FC(F)(F)c1cc(-c2cccs2)nc2cc(-c3cccs3)nn12	128	179*	113	143	99
O=C(O)C1CCC(NSc2ccccc2[N+](=O)[O-])CC1 (stereo not given)	96	96	90	199*	90
CCN(CC)c1ccc(/C=C/c2nc3ccccc3s2)cc1	149	206*	102	145	111
COc1ccccc1NC(=S)NNC(=O)c1ccccc1	98	102	.	96	98
CCCNC(=O)c1ccccc1SCc1c(C)noc1C	103	104	103	104	103
O=C1CN(C(=O)N[C@@H](Cc2ccccc2)C(=O)N[C@H](Cc2ccccc2)C(=O)O)c2ccccc2N1	?	242*[may fluoresce violet]	?	86	14*[may fluoresce violet]
COc1ccc2c(c1)c(C(C)=O)c(C)n2-c1ccccc1OC	95	100	91	151*	80
Cc1nc2c(O)cccc2cc1CO	112	105	101	103	102
CCN(CC)S(=O)(=O)c1ccc(C(=O)N(c2ccc(C)cc2)C2C=CS(=O)(=O)C2)cc1 (stereo not given)	?	160	?	62	41*[may fluoresce violet]
Cc1cc(NC(=O)CCC(=O)N(CC(=O)NCC2CCCO2)c2ccc(F)c(Cl)c2)no1 (stereo not given)	?	390*[may fluoresce violet]	13	71	54
Cc1ccc(-c2cc(-c3ccc(C)o3)nc(N)c2C#N)cc1	?	175*[may fluoresce violet]	.	133	91
CCN(CC)S(=O)(=O)c1ccc(C(C)NC(=O)C2CCCN2C(=O)c2cccs2)cc1 (stereo not given)	99	99	98	100	95
O=c1ccc(-c2ccc(S(=O)(=O)N3CCN(c4cccc(Cl)c4)CC3)o2)n[nH]1	94	100	93	91	96
COc1ccc(Cl)cc1NC(=O)CN(C)S(=O)(=O)c1cccs1	?	201*[may fluoresce violet]	?	54	32*[may fluoresce violet]
O=C(O)C1C2C=CC(C2)C1C(=O)NCc1ccco1 (stereo not given)	95	92	98	101	99
CN(C(=O)CSc1nc(O)cc(=O)n1-c1ccccc1F)c1ccccc1	.	101	102	94	98
Cc1nc(C)c(NC(=O)OC(C)C)cc1NC(=O)OC(C)C	100	102	97	94	100
Cc1cc(C)c2nc(N3C(=O)C(O)=C(C(=O)c4ccco4)C3c3ccco3)sc2c1 (stereo not given)	?	315*[may fluoresce violet]	?	89	52
COc1ccc(-n2nc(C(=O)NCC(=O)N3CCCC3)c3ccccc3c2=O)cc1Cl	?	270*[may fluoresce violet]	?	81	56
Cc1ccc(CCNC(=O)CCS(=O)(=O)Cc2ccc(C)cc2)cc1	100	107	98	91	103
Cc1ccc(S(=O)(=O)CCC(=O)c2cccc([N+](=O)[O-])c2)cc1	161*[may fluoresce green]	107	122	108	95
Cc1ccc(C(=O)N2c3ccccc3NC(=O)C2C)cc1 (stereo not given)	.	247*	102	212*	103
SMILES	CIT2 TOR yeast	MEP2-GFP yeast	AGP1-GFP MLPCN	LAP4-GFP MLPCN	RPL19A TOR yeast
CCOCCN1CCN(C2c3ccccc3CSc3ccccc32)CC1 (stereo not given)	?	257*[may fluoresce violet]	?	105	64
COc1ccc(C2(CNC(C)=O)CCCC2)cc1OC	104	100	105	106	99
CCOc1ncccc1C(=O)N1CCN(S(=O)(=O)c2ccc3c(c2)OCCO3)CC1	105	100	100	95	98
Nc1cccc(S(=O)(=O)Nc2ccccc2)c1	92	93	99	107	95
COc1ccc(-c2cc(C(F)(F)F)nc(N)n2)cc1	100	104	90	96	111
COc1cccc2sc(N(CCN(C)C)C(=O)/C=C/c3cccs3)nc12	?	193*[may fluoresce violet]	?	91	52
COc1ccc(CCn2c(=N)c(C(=O)NC3CCCC3)cc3c(=O)n4ccccc4nc32)cc1OC	95	111	97	94	98
Cc1ccc(C(=O)NCCn2c(N)c(C#N)c3nc4ccccc4nc32)cc1	?	184*[may fluoresce violet]	31	83	62
CCCCn1c(-c2csc3c2CCCC3)n[nH]c1=S	77	112	92	154*	96
COc1ccc(CNC(=O)CSc2n[nH]c(C)c2[N+](=O)[O-])cc1	86	98	97	89	103
S=c1[nH]nc(-c2cc3c(s2)-c2ccccc2CC3)o1	118	128	78	122	91
CS(=O)(=O)N1CCN(c2nnc(-c3ccccc3)c3ccccc23)CC1	?	230*[may fluoresce violet]	?	89	57
N=c1c(C(=O)NC2CCCC2)cc2c(=O)n3ccccc3nc2n1CC1CCCO1 (stereo not given)	?	202*[may fluoresce red and violet]	?	82	?
Cc1ccccc1C(=O)c1cccn1CC(=O)NC(C)c1ccc2c(c1)OCCO2 (stereo not given)	86	81	90	83	90
COc1ccc(C2N(c3ccc(Cl)cc3)N=C(C(C)=O)N(C)N2C(C)=O)cc1 (stereo not given)	119	240*	108	143	81
O=C(Nc1nnc(-c2ccccc2)o1)c1cc(Cl)sc1Cl	100	103	99	103	102
COc1ccc(C(=O)Nc2c(O)ccc3ccccc23)cc1OC	?	489*[may fluoresce violet]	?	105	43*[may fluoresce violet]
COc1c(C)cc(S(=O)(=O)NCCN2CCOCC2)c(C)c1C	98	91	93	83	104
N=c1c(C(=O)NCC2CCCO2)cc2c(=O)n3ccccc3nc2n1Cc1ccccc1 (stereo not given)	?	212*[may fluoresce red and violet]	?	58	?
O=C(CSc1n[nH]c(-c2ccco2)n1)Nc1ccccc1Cl	91	87	87	85	89
Cc1ccc(S(=O)(=O)N(CC(=O)NCc2ccncc2)Cc2ccccc2F)cc1	97	483*	76	97	74
COc1ccc(OC)c(S(=O)(=O)N2CCN(c3ccccc3)CC2)c1	103	102	100	101	98
O=C1c2cccnc2C(=O)N1Cc1ccc(S(=O)(=O)N2CCN(c3ccccc3)CC2)cc1	97	?	92	88	?
Cc1ccc2c(c1)N(CCCC(=O)NCC1COc3ccccc3O1)C(=O)CO2 (stereo not given)	90	99	96	108	96
Cc1ccc(C2=N/C(=C\N3CCCCC3)C(=O)O2)cc1	?	184*[may fluoresce violet]	?	105	63

Screening data deposited in PubChem by NMMLSC.
